Bioassay records (PubChem)
D2 PAM-1 = Beta-Arrestin HTS for Positive Allosteric Modulators of the Human D2 Dopamine Receptor: Potentiators | D(2) dopamine receptor (Homo sapiens), P14416 | DiscoveRx D2 beta-arrestin cells, luminescence, 90 min; 100% = 57 uM dopamine signal | potentiation, % (concentration not given with the values) | 360,000 tested, 0.23% active | AID 624464, 2012; in the data active = potentiation above about 50%; inconclusive = mostly about 30% to 49%
Target sequence (P14416 whole entry, looked up): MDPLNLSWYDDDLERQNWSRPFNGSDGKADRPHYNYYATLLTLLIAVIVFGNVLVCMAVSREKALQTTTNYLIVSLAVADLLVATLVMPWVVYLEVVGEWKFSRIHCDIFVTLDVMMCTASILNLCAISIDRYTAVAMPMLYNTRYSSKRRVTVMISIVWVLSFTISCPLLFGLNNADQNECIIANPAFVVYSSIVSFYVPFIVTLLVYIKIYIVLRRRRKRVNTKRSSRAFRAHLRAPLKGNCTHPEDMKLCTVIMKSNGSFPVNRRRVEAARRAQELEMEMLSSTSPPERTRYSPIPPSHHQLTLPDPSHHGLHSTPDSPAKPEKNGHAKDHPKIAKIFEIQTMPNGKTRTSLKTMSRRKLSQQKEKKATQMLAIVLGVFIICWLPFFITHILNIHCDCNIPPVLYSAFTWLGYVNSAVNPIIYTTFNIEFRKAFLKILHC
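PathHunter beta-arrestin assay in DiscoveRx D2 cells. Compounds were added with an EC20 of dopamine (50 nM final) for 90 min at 37 deg C. Luminescence was read 1 h after detection reagent, with 57 uM dopamine as the EC100 control.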
D2 antag = HTS Assay for Allosteric Antagonists of the Human D2 Dopamine Receptor: Primary Screen for Antagonists; D(2) dopamine receptor (Homo sapiens), P14416; HEK293 TREx D2 cells, calcium flux, dopamine EC80; inhibition, % at 10 µM; 340,000 tested, 2% active; AID 485344, 2010; in the data active = inhibition above about 30%; inactive = below that, where a call was filed; note: 0% is about no effect
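Measurement of antagonist activity uses fluorescent calcium dye in inducible HEK293 T-REx D2 cells: 10 s baseline, compound addition with 180 s read, EC80 dopamine addition with a further 180 s read.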
D2 PAM-2 = HTS Assay for Positive Allosteric Modulators of the Human D2 Dopamine Receptor: Primary Screen for Potentiators; D(2) dopamine receptor (Homo sapiens), P14416; HEK293 T-REx D2, calcium flux, EC20 dopamine potentiation; potentiation, % at 10 µM; 340,000 tested, 0.34% active; AID 485347, 2010;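 active = potentiation over 3 SD above the plate norm, cut at about 30% in these data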; note: 0% is about no effect
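Primary screen. Calcium kinetics in induced HEK293 T-REx D2 cells: compound pre-addition 180 s, EC20 dopamine, 180 s more.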
D2 ag-1 = HTS Assay for Allosteric Agonists of the Human D2 Dopamine Receptor: Primary Screen for Agonists; D(2) dopamine receptor (Homo sapiens), P14416; HEK293 T-REx D2 cells, calcium flux agonist mode; activation, % at 2 µM; AID 485358, 2010; 340,000 tested, 0.53% active;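 active = activation over 3 SD above normal in the single-dose calcium agonist read, cut at about 30% in these data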; note: 0% is about no effect
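Calcium-flux readout, 1 cycle/sec over 180 s following compound pin transfer, in inducible HEK293 Trex D2 cells (force-coupled); dopamine controls included. Positive calcium responses during this window marked compounds as potential agonists.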
D2 ag-2 = Beta-Arrestin HTS for Positive Allosteric Modulators of the Human D2 Dopamine Receptor: Agonists; D(2) dopamine receptor (Homo sapiens), P14416; DiscoveRx PathHunter D2 beta-arrestin, luminescence, 90 min; 100% = 57 uM dopamine signal; activation, % (no concentration beside the values); 360,000 tested, 0.084% active; AID 624465, 2012; in the data active = activation above about 40%; inconclusive = between about 15% and that limit
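DiscoveRx PathHunter D2 beta-arrestin cells (2,100/well) attached overnight, then compound-stimulated 90 min at 37 C in HBSS/10 mM HEPES/0.1% Tween-20 buffer; beta-galactosidase complementation read by luminescence after 1 h at ambient temperature. Dopamine 57 uM final (EC100) as control.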
D3 arrestin ag = qHTS of D3 Dopamine Receptor Agonist: D3 Dopamine Receptor B-arrestin Agonist Confirmatory Assay. shares compounds with D2 ag-1. DiscoveRx D3 beta-arrestin cells, luminescence, 90 min. Potency, µM (titrated, usually from 76.9 µM), inactives show at the highest dose activation, actives largely listed as activators. 2,300 tested, 4% active. AID 720506, 2013;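 note: potency is the fitted concentration of half-maximal effect; 100% = dopamine control response; nearly all actives have a fitted effect of over 70% in size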
D2 ag-3 = qHTS of D3 Dopamine Receptor Agonist: D2 Dopamine Receptor B-arrestin Agonist Counterscreen; shares compounds with D2 ag-1; DiscoveRx PathHunter D2 beta-arrestin, luminescence, 90 min; response scale: percent relative to full dopamine signal; Potency, µM (titrated, usually from 76.9 µM), for the others: at the highest dose activation, hits mostly activators; 2,300 tested, 5.9% active; AID 720507, 2013; note: potency is the fitted concentration of half-maximal effect; % of control where 0% means no effect; nearly all actives have a fitted effect of over 70% in size
An asterisk follows results filed as active. The list is not random: actives were taken first. Their share in the collection is about 2.4%. Unless noted, calls come from the whole dose curve; as a rule, active = well fitted activation curve with a large enough effect; inconclusive = small, poorly fitted or top-dose-only effect; inactive = flat fitted curve, though single readings scatter.

How did O=C(NCCc1ccccc1)c1coc(=O)c(Br)c1 do in these assays?
D2 PAM-1: 2; D2 antag: 13; D2 PAM-2: 0; D2 ag-1: 39*; D2 ag-2: 2; D3 arrestin ag: 4%; D2 ag-3: 14%

Results for C=CCC(C#N)(c1ccc(OC)c(OC)c1)c1cnccn1 (stereo not drawn) ?
D2 PAM-1: -9; D2 antag: 6; D2 PAM-2: 5; D2 ag-1: 0; D2 ag-2: -4

What do the screens show for `CCOC(=O)c1[nH]c2ccc(Br)cc2c1NC(=O)CCN1CCCC(C)(C)C1`?
D2 PAM-1: -29; D2 antag: -4; D2 PAM-2: -18; D2 ag-1: 60*; D2 ag-2: -6; D3 arrestin ag: -13%; D2 ag-3: -3%

Results for COc1ccc(CCN2C(=O)CN=C2Nc2ccc(F)cc2)cc1OC ?
D2 PAM-1: -4; D2 antag: 6; D2 PAM-2: -2; D2 ag-1: -1; D2 ag-2: -3

What do the screens show for `CCO[C@@H]1OC(C(=O)O)=C[C@H](c2csc3ccccc23)[C@H]1CCCO`?
D2 PAM-1: -4; D2 antag: 32*; D2 PAM-2: -6; D2 ag-1: 0; D2 ag-2: -3; D3 arrestin ag: -3%; D2 ag-3: -3%

What do the screens show for `COc1ccc(OC)c(C2=NOC(C(=O)NCc3cccnc3)C2)c1` (stereo not drawn)?
D2 PAM-1: -2; D2 antag: -17; D2 PAM-2: 3; D2 ag-1: 0; D2 ag-2: -1

What do the screens show for `CC1CCCC(NC(=O)C2COc3ccccc3O2)C1C` (stereo not drawn)?
D2 PAM-1: -19; D2 antag: -14; D2 PAM-2: 6; D2 ag-1: -1; D2 ag-2: -1; D3 arrestin ag: -3%; D2 ag-3: -3%

How did O=C(N/N=C/c1ccco1)c1cc(-c2ccccc2)nc2ccccc12 do in these assays?
D2 PAM-1: -35; D2 antag: 37*; D2 PAM-2: -20; D2 ag-1: 0; D2 ag-2: -3

How did O=C(CN1CCN(c2ccccn2)CC1)Nc1cccc(S(=O)(=O)N2CCOCC2)c1 do in these assays?
D2 PAM-1: 14; D2 antag: 7; D2 PAM-2: -15; D2 ag-1: 42*; D2 ag-2: 4; D3 arrestin ag: 23%; D2 ag-3: inconclusive

What do the screens show for `COc1ccc2sc(N(CCN(C)C)C(=O)/C=C/c3cccs3)nc2c1`?
D2 PAM-1: -17; D2 antag: 36*; D2 PAM-2: -23; D2 ag-1: 0; D2 ag-2: 3

Results for C=CCC1c2cccc(C(=O)O)c2C(=O)N1c1cccc(OC)c1 (stereo not drawn) ?
D2 PAM-1: -4; D2 antag: -5; D2 PAM-2: 0; D2 ag-1: 0; D2 ag-2: -3

Results for C=CCn1c(/N=C/c2ccc(N(C)C)cc2)nc2ccccc21 ?
D2 PAM-1: 0; D2 ag-2: -1

What do the screens show for `COc1cc(OC)cc(C(=O)NCCSC2CCCCC2)c1`?
D2 PAM-1: -18; D2 antag: 14; D2 PAM-2: -7; D2 ag-1: -1; D2 ag-2: 0

Results for COc1ccc(-c2nc3scc(CCNS(=O)(=O)c4ccc(F)cc4C)n3n2)cc1 ?
D2 PAM-2: 0; D2 ag-1: 1

Results for COc1ccc(C(=O)O)cc1NC(=S)NC(=O)CSc1ccc(Cl)cc1 ?
D2 PAM-1: 0; D2 antag: 6; D2 PAM-2: 5; D2 ag-1: -1; D2 ag-2: 0; D3 arrestin ag: -15%; D2 ag-3: -4%

What do the screens show for `COc1ccc(N=C2S/C(=C\c3cc(C)n(C)c3C)C(=O)N2CC(C)C)cc1`?
D2 PAM-1: -8; D2 antag: 13; D2 PAM-2: 11; D2 ag-1: 0; D2 ag-2: -8

How did CC(NC(=O)c1cccs1)C(c1cccs1)N1CCN(Cc2ccccc2)CC1 (stereo not drawn) do in these assays?
D2 PAM-1: -30; D2 antag: -7; D2 PAM-2: 1; D2 ag-1: -1; D2 ag-2: -1

How did CCC(=O)N1CCC1(C)C(=O)Nc1ccc(C)c(C)c1 (stereo not drawn) do in these assays?
D2 PAM-1: -3; D2 ag-2: -4

How did COc1ccc(OC)c(CCNC(=O)CCCn2c(=O)c3cccn3c3ccc(F)cc32)c1 do in these assays?
D2 ag-1: 0

How did O=C(CN1CCN(c2ccccn2)CC1)Nc1cccc(F)c1 do in these assays?
D2 PAM-1: -4; D2 antag: -19; D2 PAM-2: -5; D2 ag-1: 27; D2 ag-2: 4; D3 arrestin ag: 3%; D2 ag-3: -1%

Results for CN(C(=O)COC(=O)C1CCN(S(=O)(=O)c2ccc3c(c2)OCCO3)CC1)c1ccccc1 ?
D2 PAM-1: -6; D2 antag: 6; D2 PAM-2: 7; D2 ag-1: 1; D2 ag-2: -1

What do the screens show for `CC1(C(=O)NCc2cccc3ccccc23)CCN1C(=O)C1(c2ccccc2)CCCC1` (stereo not drawn)?
D2 PAM-1: -1; D2 ag-2: -2

What do the screens show for `O=C(CCN1CCN(c2ccccc2)CC1)N/N=C/c1ccccc1O`?
D2 PAM-1: -11; D2 antag: 91*; D2 PAM-2: -23; D2 ag-1: 79*; D2 ag-2: 7; D3 arrestin ag: -22%; D2 ag-3: inconclusive
